Assay [1] can be described thus: NCI Yeast Anticancer Drug Screen. Data for the rad50 strain (AID 155).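 Note: 0% = growth of vehicle-only cultures of the same strain.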 Conditions: S. cerevisiae rad50 strain growth inhibition, stronger effect = higher value. In outline:
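Relative growth inhibition (compound vs vehicle) was measured in yeast with a defined repair-gene alteration.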

The nature of assay [2]: NCI Yeast Anticancer Drug Screen. Data for the mec2-1 strain (AID 157). Conditions: S. cerevisiae mec2-1 strain, stronger effect = higher value. Summed up:
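Compounds were applied to mec2-1 yeast cells. Their growth was then compared with that of vehicle-treated cultures to give growth inhibition.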

Assay [3] in a line: NCI Yeast Anticancer Drug Screen. Data for the sgs1 mgt1 strain (AID 161).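 Note: 0% = growth of cultures given vehicle only.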 Conditions: S. cerevisiae sgs1 mgt1 strain, stronger effect = higher value. Summed up:
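This yeast growth screen uses a strain with defined DNA-repair lesions; compound-treated growth is compared with vehicle-treated growth.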

The nature of assay [4]: NCI Yeast Anticancer Drug Screen. Data for the cln2 rad14 strain (AID 165).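 Note: 0% = growth equal to vehicle treated cultures.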 Conditions: S. cerevisiae cln2 rad14 strain, stronger effect = higher value. In outline:
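Strain: cln2 rad14 yeast, altered in cell cycle control and DNA damage repair. Read-out: growth inhibition vs vehicle.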

Assay [5] in a line: NCI Yeast Anticancer Drug Screen. Data for the bub3 strain (AID 167). Particulars: S. cerevisiae bub3 mutant strain, stronger effect = higher value. In outline: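 Screening used yeast with an engineered genetic alteration affecting cell cycle control. Compound-exposed cultures were compared with vehicle cultures, and reduced growth was taken as inhibition.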
The nature of assay [6]: NCI Yeast Anticancer Drug Screen. Data for the mlh1 rad18 strain (AID 175). Conditions: S. cerevisiae mlh1 rad18 strain growth inhibition, stronger effect = higher value. Summed up: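 A repair-deficient yeast strain is exposed to test compound, and growth is scored relative to vehicle-treated controls.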
Where [7] appears, read: at 5.0 µM (retest, dose inferred, filed as 0.5).
Where [8] appears, read: at 50.0 µM (retest, dose inferred, filed as 5.0).

This is part of a sample that, as a whole, favours compounds with a hit. Of some 79,000 tested, about 15% had one in any assay. Unmarked numbers belong to inactive results. Activity calls are given as the source filed them. Cut-off read from the data, not from the text of the source: active = growth inhibition above about 70%; inactive = the rest.

With `CC(C)=CCc1c(O)cc(O)c2c1OC(c1ccc(O)cc1)C(O)C2=O` (configuration not stated), the growth inhibition is -9% in assay [1] (setting [7]); 98% (active) in assay [1] (setting [8]); 93.2% (active) in assay [1] (at 50.0 µM); 1% in assay [2] (setting [7]); 99% (active) in assay [2] (setting [8]); 94% (active) in assay [2] (at 50.0 µM). Further, the growth inhibition in assay [3] (setting [7]) was -4%; in assay [3] (setting [8]), 99% (active); in assay [3] (at 50.0 µM), 93.8% (active); in assay [4] (setting [7]), 20%; in assay [4] (setting [8]), 99% (active); in assay [4] (at 50.0 µM) it was 91.5% (active). In addition, the growth inhibition in assay [5] (setting [7]) is 5%; in assay [5] (setting [8]) it was 99% (active); in assay [5] (at 50.0 µM), 92% (active); in assay [6] (setting [7]), -2%; in assay [6] (setting [8]) it was 99% (active); in assay [6] (at 50.0 µM) it was 92.5% (active).
For `COc1ccccc1NC(=O)C1=CNC(C)=C(C(=O)Nc2ccccc2OC)C1/C=C/c1ccccc1` (configuration not stated), the growth inhibition in assay [1] (setting [7]) was 1%; in assay [1] (setting [8]), 18%; in assay [1] (at 50.0 µM), 43.5%; in assay [2] (setting [7]), -4%; in assay [2] (setting [8]) it was 1%; in assay [2] (at 50.0 µM) it was -0.75%. In addition, the growth inhibition is 1% in assay [3] (setting [7]); 17% in assay [3] (setting [8]); -1.95% in assay [3] (at 50.0 µM); -1% in assay [4] (setting [7]); -8% in assay [4] (setting [8]); -6.3% in assay [4] (at 50.0 µM). Further, the growth inhibition was -2% in assay [5] (setting [7]); -8% in assay [5] (setting [8]); -1.9% in assay [5] (at 50.0 µM); -1% in assay [6] (setting [7]); 7% in assay [6] (setting [8]); 15.3% in assay [6] (at 50.0 µM).
With `N#[N+]c1c([O-])ccc2nc3ccccc3nc12`, the growth inhibition in assay [1] (setting [7]) was -101%; in assay [1] (setting [8]) it was 12%; in assay [1] (at 50.0 µM), 68.4%; in assay [2] (setting [7]) it was -43%; in assay [2] (setting [8]), -45%; in assay [2] (at 50.0 µM), 40.7%. Further, the growth inhibition is -56% in assay [3] (setting [7]); -30% in assay [3] (setting [8]); 10.2% in assay [3] (at 50.0 µM); -52% in assay [4] (setting [7]); -65% in assay [4] (setting [8]); -1.5% in assay [4] (at 50.0 µM). Also, the growth inhibition in assay [5] (setting [7]) is -59%; in assay [5] (setting [8]), -69%; in assay [5] (at 50.0 µM), -14.9%; in assay [6] (setting [7]), -114%; in assay [6] (setting [8]), -56%; in assay [6] (at 50.0 µM), 66.9%.
Regarding `CC(C)(C)C(=O)OCC(=O)c1ccc(-c2ccccc2)cc1`, the growth inhibition is -2% in assay [1] (setting [7]); -6% in assay [1] (setting [8]); 11% in assay [1] (at 50.0 µM); -6% in assay [2] (setting [7]); -6% in assay [2] (setting [8]); -0.25% in assay [2] (at 50.0 µM). Also, the growth inhibition was -2% in assay [3] (setting [7]); -4% in assay [3] (setting [8]); 13.7% in assay [3] (at 50.0 µM); -9% in assay [4] (setting [7]); -13% in assay [4] (setting [8]); -4.6% in assay [4] (at 50.0 µM). Moreover, the growth inhibition was 73% (active) in assay [5] (setting [7]); 86% (active) in assay [5] (setting [8]); 65% in assay [5] (at 50.0 µM); -4% in assay [6] (setting [7]); -8% in assay [6] (setting [8]); 3.75% in assay [6] (at 50.0 µM).
With `Cc1cc(N(CCOS(C)(=O)=O)CCOS(C)(=O)=O)ccc1C=Nc1cc(Br)c(O)c(Br)c1`, the growth inhibition in assay [1] (setting [7]) is 4%; in assay [1] (setting [8]), 71% (active); in assay [1] (at 50.0 µM), 82.5% (active); in assay [2] (setting [7]) it was -93%; in assay [2] (setting [8]), 63%; in assay [2] (at 50.0 µM) it was 72.6% (active). Besides, the growth inhibition in assay [3] (setting [7]) was 2%; in assay [3] (setting [8]), 53%; in assay [3] (at 50.0 µM) it was 84.2% (active); in assay [4] (setting [7]), 4%; in assay [4] (setting [8]), 43%; in assay [4] (at 50.0 µM), 50.4%. Also, the growth inhibition in assay [5] (setting [7]) was 2%; in assay [5] (setting [8]) it was 24%; in assay [5] (at 50.0 µM) it was 21.1%; in assay [6] (setting [7]), 22%; in assay [6] (setting [8]), 91% (active); in assay [6] (at 50.0 µM), 95.8% (active).
Regarding `C=CS(=O)(=O)c1ccc(Cl)cc1`, the growth inhibition was -116% in assay [1] (setting [7]); 97% (active) in assay [1] (setting [8]); 99.7% (active) in assay [1] (at 50.0 µM); -19% in assay [2] (setting [7]); 98% (active) in assay [2] (setting [8]); 99.7% (active) in assay [2] (at 50.0 µM). Besides, the growth inhibition in assay [3] (setting [7]) is -23%; in assay [3] (setting [8]) it was 98% (active); in assay [3] (at 50.0 µM) it was 99.2% (active); in assay [4] (setting [7]), -42%; in assay [4] (setting [8]) it was 98% (active); in assay [4] (at 50.0 µM), 99.1% (active). Besides, the growth inhibition in assay [5] (setting [7]) was -34%; in assay [5] (setting [8]), 98% (active); in assay [5] (at 50.0 µM), 99.4% (active); in assay [6] (setting [7]), -73%; in assay [6] (setting [8]) it was 97% (active); in assay [6] (at 50.0 µM), 99% (active).
Turning to `COc1ccc2c(c1)C(Br)CCC(Br)C2=O` (configuration not stated), the growth inhibition in assay [1] (setting [7]) is -20%; in assay [1] (setting [8]), 2%; in assay [1] (at 50.0 µM) it was 47.6%; in assay [2] (setting [7]), -48%; in assay [2] (setting [8]) it was -18%; in assay [2] (at 50.0 µM) it was 56.2%. Also, the growth inhibition was -17% in assay [3] (setting [7]); 26% in assay [3] (setting [8]); 80.3% (active) in assay [3] (at 50.0 µM); 13% in assay [4] (setting [7]); 39% in assay [4] (setting [8]); 33.5% in assay [4] (at 50.0 µM). Besides, the growth inhibition in assay [5] (setting [7]) is -36%; in assay [5] (setting [8]), 51%; in assay [5] (at 50.0 µM), 88.7% (active); in assay [6] (setting [7]), -20%; in assay [6] (setting [8]), 34%; in assay [6] (at 50.0 µM), 91.8% (active).
For `CCCCCC(CCCCC)OC(=O)CCN(CCCCC)CCCCC`, the growth inhibition is 2% in assay [1] (setting [7]); 81% (active) in assay [1] (setting [8]); 74% (active) in assay [1] (at 50.0 µM); 6% in assay [2] (setting [7]); 86% (active) in assay [2] (setting [8]); 46.1% in assay [2] (at 50.0 µM). The growth inhibition in assay [3] (setting [7]) was 14%; in assay [3] (setting [8]) it was 97% (active); in assay [3] (at 50.0 µM) it was 84% (active); in assay [4] (setting [7]), 5%; in assay [4] (setting [8]), 75% (active); in assay [4] (at 50.0 µM), 72% (active). The growth inhibition in assay [5] (setting [7]) was 1%; in assay [5] (setting [8]), 87% (active); in assay [5] (at 50.0 µM) it was 51.9%; in assay [6] (setting [7]) it was 3%; in assay [6] (setting [8]), 94% (active); in assay [6] (at 50.0 µM), 68.9%.
For `CCCCCCCCCCCCCCCC[N+](C)(C)C(C)c1ccc(OC)cc1` (configuration not stated), the growth inhibition in assay [1] (setting [7]) is 98% (active); in assay [1] (setting [8]), 98% (active); in assay [1] (at 50.0 µM), 90.6% (active); in assay [2] (setting [7]), 98% (active); in assay [2] (setting [8]) it was 98% (active); in assay [2] (at 50.0 µM) it was 90.2% (active). Also, the growth inhibition is 98% (active) in assay [3] (setting [7]); 99% (active) in assay [3] (setting [8]); 90% (active) in assay [3] (at 50.0 µM); 98% (active) in assay [4] (setting [7]); 99% (active) in assay [4] (setting [8]); 85.8% (active) in assay [4] (at 50.0 µM). For the same molecule, the growth inhibition was 98% (active) in assay [5] (setting [7]); 98% (active) in assay [5] (setting [8]); 92.3% (active) in assay [5] (at 50.0 µM); 98% (active) in assay [6] (setting [7]); 97% (active) in assay [6] (setting [8]); 91.8% (active) in assay [6] (at 50.0 µM).
